This passage reports Percent Effect results from ChEMBL document CHEMBL3988442, “University of Dundee, Small-Polar-MMV Screening Library” (2021).

Holding throughout (design): scale not given: direction of the effect not stated beside the values
Assay [1] deals with Protein translocase subunit SecA (Escherichia coli (strain K12)) (UniProt P10408). As to the kind of experiment: Assay to Identify E. coli SecA ATPase Inhibitors. In kind it is functional. The following applies: 30 µM.
In assay [2] the target is T1, Ubiquitin-activating enzyme e1, putative (Leishmania donovani (strain BPK282A1)) (UniProt E9BSI1).
T1 sequence (whole entry): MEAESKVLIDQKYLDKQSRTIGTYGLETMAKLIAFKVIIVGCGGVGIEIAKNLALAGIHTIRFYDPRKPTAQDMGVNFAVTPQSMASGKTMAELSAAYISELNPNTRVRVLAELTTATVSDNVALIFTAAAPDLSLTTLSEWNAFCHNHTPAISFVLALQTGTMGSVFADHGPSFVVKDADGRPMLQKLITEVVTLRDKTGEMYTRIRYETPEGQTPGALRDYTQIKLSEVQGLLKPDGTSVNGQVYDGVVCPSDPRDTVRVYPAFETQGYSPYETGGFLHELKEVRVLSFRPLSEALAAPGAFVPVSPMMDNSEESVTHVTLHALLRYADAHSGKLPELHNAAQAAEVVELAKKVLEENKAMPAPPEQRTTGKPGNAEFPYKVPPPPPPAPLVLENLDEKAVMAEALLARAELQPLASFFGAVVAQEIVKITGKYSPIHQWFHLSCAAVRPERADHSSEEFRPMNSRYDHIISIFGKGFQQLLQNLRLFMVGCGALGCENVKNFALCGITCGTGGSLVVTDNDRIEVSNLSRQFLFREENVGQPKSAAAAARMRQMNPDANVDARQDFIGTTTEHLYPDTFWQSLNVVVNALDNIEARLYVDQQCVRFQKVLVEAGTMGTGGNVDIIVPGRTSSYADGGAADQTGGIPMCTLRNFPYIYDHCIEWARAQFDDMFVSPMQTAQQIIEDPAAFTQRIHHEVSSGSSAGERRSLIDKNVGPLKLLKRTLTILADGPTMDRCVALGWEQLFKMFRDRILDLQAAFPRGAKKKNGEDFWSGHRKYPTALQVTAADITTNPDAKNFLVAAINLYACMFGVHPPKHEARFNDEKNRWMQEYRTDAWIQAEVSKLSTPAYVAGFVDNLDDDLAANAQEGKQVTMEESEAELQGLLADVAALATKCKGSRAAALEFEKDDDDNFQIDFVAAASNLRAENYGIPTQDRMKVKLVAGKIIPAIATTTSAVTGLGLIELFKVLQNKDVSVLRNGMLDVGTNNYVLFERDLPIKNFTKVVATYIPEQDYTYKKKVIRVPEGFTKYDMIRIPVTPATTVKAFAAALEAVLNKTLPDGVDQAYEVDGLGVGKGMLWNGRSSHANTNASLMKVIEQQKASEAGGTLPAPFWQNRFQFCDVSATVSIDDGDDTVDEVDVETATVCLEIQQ
The assay is described as follows: Leishmania donovani Ubiquitin Activating Enzyme (LdE1). In kind it is functional. Conditions: 30 µM.

For assay [3], the target named is AMP-activated protein kinase, AMPK (Homo sapiens) (UniProt P54646+O43741+P54619+Q9UGJ0+Q9Y478+Q13131+Q9UGI9). The assay is described as follows: AMP-dependent Kinase enzyme assay. An in vitro enzyme assay that detects ADP turnover that is directly proportional to AMPK activity. This uses naive AMPK that is activated during the assay with MK-8722. Format: functional. The following applies: 30 µM.

For assay [4], the target named is Sialic acid-binding Ig-like lectin 9 (Homo sapiens) (UniProt Q9Y336). The assay is described as follows: Hs-Siglec9 ALPHAscreen SOP 20170721. Conditions: 10 µM. (Bead proximity is the source of the signal in Alpha formats.)
Chain of Sialic acid-binding Ig-like lectin 9 (Homo sapiens) (Q9Y336 whole entry): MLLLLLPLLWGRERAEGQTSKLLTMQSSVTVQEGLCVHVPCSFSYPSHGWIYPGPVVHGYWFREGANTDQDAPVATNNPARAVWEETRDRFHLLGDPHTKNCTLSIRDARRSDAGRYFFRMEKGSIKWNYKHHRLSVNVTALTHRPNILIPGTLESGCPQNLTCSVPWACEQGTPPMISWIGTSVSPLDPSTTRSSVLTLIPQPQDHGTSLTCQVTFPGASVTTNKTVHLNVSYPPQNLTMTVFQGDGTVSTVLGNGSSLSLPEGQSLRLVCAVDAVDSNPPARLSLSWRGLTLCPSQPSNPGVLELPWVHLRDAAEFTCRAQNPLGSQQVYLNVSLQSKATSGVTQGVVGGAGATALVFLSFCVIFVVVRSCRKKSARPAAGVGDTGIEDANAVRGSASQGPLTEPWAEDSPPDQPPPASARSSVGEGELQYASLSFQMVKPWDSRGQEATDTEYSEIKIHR
The next assay relates to Trypanosoma cruzi. The assay is described as follows: Trypanosoma cruzi phosphomannomutase and mannose-1-phosphate guanylyltransferase assay. The following applies: 10 µM. Format: functional.
Assay [5] addresses T2, Arginase-2, mitochondrial (Homo sapiens) (UniProt P78540).
T2 sequence (whole entry): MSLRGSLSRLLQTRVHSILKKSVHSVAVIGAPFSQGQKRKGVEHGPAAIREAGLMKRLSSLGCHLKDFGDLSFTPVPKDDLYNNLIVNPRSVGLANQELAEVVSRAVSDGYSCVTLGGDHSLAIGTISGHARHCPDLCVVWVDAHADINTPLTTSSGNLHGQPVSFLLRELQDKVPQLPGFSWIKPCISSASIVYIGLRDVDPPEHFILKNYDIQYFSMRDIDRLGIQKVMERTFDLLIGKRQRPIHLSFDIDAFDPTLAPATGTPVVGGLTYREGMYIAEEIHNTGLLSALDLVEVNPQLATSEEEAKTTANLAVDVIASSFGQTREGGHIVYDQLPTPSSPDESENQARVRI
The assay is described as follows: in vitro enzyme assay to detect the production of urea directly proportional to the activity of Arginase II. Also: in the data most compounds retested in dose-response had high values. Format: functional. Conditions: 33.3 µM.

Assay [6] addresses T3, Proteasome subunit beta (Trypanosoma cruzi) (UniProt O96673).
T3 sequence (whole entry): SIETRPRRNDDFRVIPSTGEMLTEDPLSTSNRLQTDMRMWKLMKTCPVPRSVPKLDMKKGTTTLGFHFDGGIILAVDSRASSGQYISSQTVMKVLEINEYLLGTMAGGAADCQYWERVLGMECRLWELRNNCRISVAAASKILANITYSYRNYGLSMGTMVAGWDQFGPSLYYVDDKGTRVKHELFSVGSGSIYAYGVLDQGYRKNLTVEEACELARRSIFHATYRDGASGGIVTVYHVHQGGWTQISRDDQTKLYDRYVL
The assay is described as follows: Trypanosoma cruzi proteasome chymotrypsin-like activity (TcProtChymo) assay. Also: in the data most compounds retested in dose-response had high values. Format: functional. The following applies: 9.37 µM.

For the next assay, the species on record is Homo sapiens. The assay is described as follows: To identify inhibition of the IFN signalling (Jak-Stat) pathway via expression of an eGFP reporter gene under the control of an IFN-stimulated response element (ISRE) containing MxA promoter. Format: functional. Conditions: 30 µM. For orientation: A reporter such as luciferase makes a cellular process visible.

For assay [7], the target named is T4, Tyrosyl-tRNA synthetase, putative (Trypanosoma cruzi (strain CL Brener)) (UniProt Q4DSP6).
T4 sequence (whole entry): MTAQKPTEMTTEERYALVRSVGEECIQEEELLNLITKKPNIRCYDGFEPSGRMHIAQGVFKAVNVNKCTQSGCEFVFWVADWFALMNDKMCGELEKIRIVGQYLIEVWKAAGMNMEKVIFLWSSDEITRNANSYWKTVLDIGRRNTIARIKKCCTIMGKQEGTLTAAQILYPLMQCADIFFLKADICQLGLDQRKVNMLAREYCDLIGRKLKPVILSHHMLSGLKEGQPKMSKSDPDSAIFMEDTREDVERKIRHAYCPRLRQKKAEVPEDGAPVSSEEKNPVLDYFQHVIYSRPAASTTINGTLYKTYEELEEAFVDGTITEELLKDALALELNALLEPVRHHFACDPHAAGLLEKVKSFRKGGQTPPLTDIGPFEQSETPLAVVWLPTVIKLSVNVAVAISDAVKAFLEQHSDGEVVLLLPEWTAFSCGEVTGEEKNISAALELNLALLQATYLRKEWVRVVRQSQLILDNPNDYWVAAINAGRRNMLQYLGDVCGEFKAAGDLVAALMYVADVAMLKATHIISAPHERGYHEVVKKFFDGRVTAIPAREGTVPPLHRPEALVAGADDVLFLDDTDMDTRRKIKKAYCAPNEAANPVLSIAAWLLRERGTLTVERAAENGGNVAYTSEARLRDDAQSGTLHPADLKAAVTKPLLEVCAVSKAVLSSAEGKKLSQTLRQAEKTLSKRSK
The assay is described as follows: Trypanosoma cruzi tyrosyl tRNA synthetase (TcYRS) _High Tyrosine SOP. Also: in the data most compounds retested in dose-response had high values. In kind it is functional. The following applies: 30 µM.

Assay [8] deals with T4, Tyrosyl-tRNA synthetase, putative (Trypanosoma cruzi (strain CL Brener)). As to the kind of experiment: Trypanosoma cruzi tyrosyl tRNA synthetase (TcYRS) SOP. Format: functional. Conditions: 30 µM.
In assay [9] the target is Chromo domain-containing protein 1 (Saccharomyces cerevisiae (strain ATCC 204508 / S288c) (Baker's yeast)) (UniProt P32657). The assay is described as follows: ScCHD-1 Enzyme Inhibition Assay. Also: in the data most compounds retested in dose-response had high values. Format: functional. The following applies: 30 µM.
Chain of Chromo domain-containing protein 1 (Saccharomyces cerevisiae (strain ATCC 204508 / S288c) (Baker's yeast)) (P32657 whole entry, the tested form may be a part): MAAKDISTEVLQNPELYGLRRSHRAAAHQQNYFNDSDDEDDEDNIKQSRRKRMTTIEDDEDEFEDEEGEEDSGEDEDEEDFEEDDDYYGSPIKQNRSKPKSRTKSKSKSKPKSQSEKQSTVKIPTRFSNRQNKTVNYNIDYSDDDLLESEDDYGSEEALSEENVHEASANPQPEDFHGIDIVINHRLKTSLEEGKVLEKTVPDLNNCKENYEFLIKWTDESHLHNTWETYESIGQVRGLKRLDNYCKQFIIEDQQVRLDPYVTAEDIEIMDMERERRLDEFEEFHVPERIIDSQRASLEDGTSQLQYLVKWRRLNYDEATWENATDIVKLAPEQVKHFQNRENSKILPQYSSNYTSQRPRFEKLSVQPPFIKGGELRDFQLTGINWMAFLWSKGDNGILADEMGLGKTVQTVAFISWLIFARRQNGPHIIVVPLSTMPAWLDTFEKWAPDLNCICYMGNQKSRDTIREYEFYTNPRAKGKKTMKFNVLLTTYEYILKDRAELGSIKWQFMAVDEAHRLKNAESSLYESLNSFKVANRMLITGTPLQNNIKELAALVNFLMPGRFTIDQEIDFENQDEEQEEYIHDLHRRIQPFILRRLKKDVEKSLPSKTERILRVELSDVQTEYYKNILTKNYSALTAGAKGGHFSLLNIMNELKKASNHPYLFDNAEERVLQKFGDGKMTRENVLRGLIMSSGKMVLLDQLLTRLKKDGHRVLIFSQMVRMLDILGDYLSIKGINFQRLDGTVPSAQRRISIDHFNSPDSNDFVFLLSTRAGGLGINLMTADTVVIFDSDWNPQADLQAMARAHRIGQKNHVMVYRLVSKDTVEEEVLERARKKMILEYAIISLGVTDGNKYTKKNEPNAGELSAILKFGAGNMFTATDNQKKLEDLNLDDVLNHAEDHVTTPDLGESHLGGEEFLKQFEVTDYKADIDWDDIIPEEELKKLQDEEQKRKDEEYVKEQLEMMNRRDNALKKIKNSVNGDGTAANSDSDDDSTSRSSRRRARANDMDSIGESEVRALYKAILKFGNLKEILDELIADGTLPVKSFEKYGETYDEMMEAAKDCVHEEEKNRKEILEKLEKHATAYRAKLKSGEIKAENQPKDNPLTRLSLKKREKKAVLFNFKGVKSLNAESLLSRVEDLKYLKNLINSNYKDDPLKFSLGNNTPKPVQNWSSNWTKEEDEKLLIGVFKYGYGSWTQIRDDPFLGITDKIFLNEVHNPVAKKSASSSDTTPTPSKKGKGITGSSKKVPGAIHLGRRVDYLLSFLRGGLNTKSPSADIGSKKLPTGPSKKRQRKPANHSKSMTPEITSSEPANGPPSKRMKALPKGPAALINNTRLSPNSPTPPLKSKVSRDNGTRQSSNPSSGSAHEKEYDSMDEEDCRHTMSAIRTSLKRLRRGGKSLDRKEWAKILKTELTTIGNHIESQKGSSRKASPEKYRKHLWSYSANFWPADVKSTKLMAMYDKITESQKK

Molecules are shown by their SMILES. For some of these results: Potency and affinity values are given separately.

Chain of Protein translocase subunit SecA (Escherichia coli (strain K12)) (P10408 whole entry): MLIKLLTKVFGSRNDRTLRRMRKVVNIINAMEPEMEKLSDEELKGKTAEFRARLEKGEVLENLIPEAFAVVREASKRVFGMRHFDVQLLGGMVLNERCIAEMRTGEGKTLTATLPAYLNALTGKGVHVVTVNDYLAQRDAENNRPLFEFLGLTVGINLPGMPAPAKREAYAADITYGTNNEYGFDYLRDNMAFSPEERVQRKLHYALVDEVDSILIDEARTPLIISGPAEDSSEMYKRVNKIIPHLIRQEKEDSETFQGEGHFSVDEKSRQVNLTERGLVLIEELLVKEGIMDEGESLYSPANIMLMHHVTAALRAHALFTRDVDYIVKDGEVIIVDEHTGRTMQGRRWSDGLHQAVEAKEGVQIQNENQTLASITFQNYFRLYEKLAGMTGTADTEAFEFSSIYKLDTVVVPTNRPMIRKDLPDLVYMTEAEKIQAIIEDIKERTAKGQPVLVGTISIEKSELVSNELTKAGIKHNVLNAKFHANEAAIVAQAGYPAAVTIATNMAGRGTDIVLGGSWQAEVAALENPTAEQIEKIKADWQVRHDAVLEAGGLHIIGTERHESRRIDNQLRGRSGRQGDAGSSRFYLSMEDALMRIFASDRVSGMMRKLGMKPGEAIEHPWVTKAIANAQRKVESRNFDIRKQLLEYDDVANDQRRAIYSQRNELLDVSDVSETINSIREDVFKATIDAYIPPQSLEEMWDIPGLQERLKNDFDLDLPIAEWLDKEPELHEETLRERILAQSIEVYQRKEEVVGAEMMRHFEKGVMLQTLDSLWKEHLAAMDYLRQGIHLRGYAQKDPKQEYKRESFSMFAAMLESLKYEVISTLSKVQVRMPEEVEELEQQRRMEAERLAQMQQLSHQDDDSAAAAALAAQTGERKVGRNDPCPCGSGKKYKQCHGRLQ

On to `COc1ccc(-c2nc(CN3CCCC3Cn3cccn3)no2)cc1` (stereo unspecified), for which the Percent Effect is -6.58% in assay [1]; 7.79% in assay [2]; -5.32% in assay [3]; 11.9% in [4]; 8.99% in the assay on Trypanosoma cruzi; -6.41% in [5]. Also, the Percent Effect in assay [6] is 9.12%; in the assay filed under Homo sapiens it was 12.7%; in [7] it was 5.83%; in [8], 21.9%; in [9], -11.9%.
As for `CC1CN(C)c2ccccc2CN1C(=O)c1ccc[nH]1` (stereo unspecified), the Percent Effect in assay [1] is -4.68%; in assay [2], 5.48%; in [3], -8.65%; in [4], -2.78%; with Trypanosoma cruzi, -0.196%; in assay [5], 0.455%. Moreover, the Percent Effect is 12.9% in assay [6]; 20.4% in the assay filed under Homo sapiens; 5.38% in assay [7]; 10% in assay [8]; -4.57% in assay [9].
`COc1cccc(C(=O)NS(=O)(=O)c2cccc(C#N)c2)c1OC`: the Percent Effect was -5.72% in [1]; 10.8% in [2]; -6.64% in assay [3]; 1.98% in [4]; 1.58% in the assay on Trypanosoma cruzi; 2.4% in assay [5]. Also, the Percent Effect is -0.539% in assay [6]; 0.367% in the assay listed under Homo sapiens; 1.98% in assay [7]; 13.4% in assay [8]; 3.98% in [9].
As to `c1cnnc(N2CCCC(NCc3ccc(-n4ccnc4)cc3)C2)c1` (stereo unspecified), the Percent Effect is -1.81% in assay [1]; 2.6% in assay [2]; 5.74% in [3]; 12% in [4]; -0.49% in the assay on Trypanosoma cruzi; 1.9% in assay [5]. Further, the Percent Effect was 8.33% in assay [6]; 3.55% in the assay listed under Homo sapiens; 0.952% in assay [7]; 0% in [8]; -13.3% in assay [9].
With `CC(C)c1noc(CN2CCN(C(=O)c3ccccc3F)CC2)n1`, the Percent Effect was -4.33% in [1]; 13.5% in assay [2]; -4.45% in assay [3]; 3.5% in [4]; -2.32% in the assay on Trypanosoma cruzi; -3.88% in assay [5]. The Percent Effect in assay [6] is 6.82%; in the assay listed under Homo sapiens it was 23.6%; in assay [7], 7.92%; in assay [8], 18.3%; in [9], 0.419%.
With `Cc1cc(C(=O)N2CCCCC2C)ccc1NCCCO` (stereo unspecified), the Percent Effect was -2.03% in [1]; -2.6% in assay [2]; 3.91% in assay [3]; 5.61% in assay [4]; -3% in the assay with Trypanosoma cruzi; 0.712% in assay [5]. Besides, the Percent Effect in assay [6] is 4.73%; in the assay listed under Homo sapiens it was -4.27%; in assay [7], 3.88%; in assay [8], 7.32%; in [9], -0.238%.
Take `O=C(Nc1ccc(N2CCCC2)nc1)N1CCc2sccc2C1`: the Percent Effect in [1] is -5.59%; in assay [2], 2.7%; in assay [3], 0.616%; in assay [4], 0.939%; with Trypanosoma cruzi, -8.59%; in assay [5], -0.833%. Further, the Percent Effect in assay [6] came out at 22.1%; in the assay filed under Homo sapiens, 7.44%; in [7] it was 13.9%; in assay [8] it was 13.4%; in assay [9], 1.64%.
Regarding `CCn1ncc2c1CCCC2NCc1cccc2c1OCCO2` (stereo unspecified), the Percent Effect was -2.98% in assay [1]; -6.33% in assay [2]; 6.39% in assay [3]; -0.488% in [4]; -0.718% in the assay with Trypanosoma cruzi; 4.09% in assay [5]. Further, the Percent Effect in assay [6] is 0%; in the assay listed under Homo sapiens, 12.6%; in assay [7], 0%; in assay [8], 2.53%; in [9], -17.9%.
With `Cc1nc(CN2CCC(CNC(=O)Nc3ccccn3)CC2)oc1C`, the Percent Effect in assay [1] was -6.4%; in assay [2] it was 2.7%; in [3], -0.75%; in assay [4], -0.537%; in the assay with Trypanosoma cruzi, -1.27%; in assay [5], -0.744%. Also, the Percent Effect in assay [6] is -1.46%; in the assay filed under Homo sapiens it was -2.29%; in [7] it was 4.3%; in assay [8] it was 11.1%; in assay [9], -2.16%.
`Cc1nc(C(C)(C)NC(=O)Nc2cccc(C#N)c2)no1`: the Percent Effect in [1] was -4.07%; in assay [2], 5.48%; in [3], 3.16%; in assay [4], 8.84%; in the assay on Trypanosoma cruzi, 8.81%; in assay [5] it was -0.455%. Further, the Percent Effect in assay [6] is 15.1%; in the assay filed under Homo sapiens, 3.14%; in assay [7] it was 5.38%; in [8] it was 15%; in [9] it was -4.58%.
`CC(C)CCC(C)NC(=O)c1ccc(OCC(N)=O)cc1` (stereo unspecified): the Percent Effect in assay [1] was 0.307%; in assay [2] it was 10.8%; in assay [3] it was -4.08%; in assay [4], 5.06%; with Trypanosoma cruzi, -2.7%; in assay [5] it was -1.43%. Moreover, the Percent Effect in [6] is 10.5%; in the assay filed under Homo sapiens, 11.1%; in assay [7], 5.82%; in [8], 12.2%; in assay [9], -4.44%.
